CHX counter-1: counter-screen hit for Shiga toxin inhibitors, cycloheximide. max response, %. cell reporter, cycloheximide protein synthesis inhibition counterscreen. 300,000 compounds, 12% hits; in the data active means max response mostly above about 13%, no sharp cut-off; inactive means mostly below about 14%; further: read at 38.3 µM for the half of the compounds with a filed dose; 0% is about no effect
SARS PLpro yeast: inhibitors of SARS-CoV papain-like protease in yeast. S. cerevisiae expressing SARS-CoV PLpro, growth rescue. Potency, µM (series often up to 32.9 µM), inactives show at the top dose activity, positive = growth rescue, most hits filed as activators. 330,000 compounds, 0.19% hits; further: potency means the concentration at half of the fitted maximal effect; 0% is about no effect; nearly all actives have a fitted effect of over 55% in size
NS1 inh: influenza NS1 inhibition | Potency, µM (doses to about 46.1 µM), without a hit: top-dose activity, positive = more growth | 270,000 compounds, 0.4% hits; further: potency means the concentration at half of the fitted maximal effect; actives are rising curves; nearly all actives have a fitted effect of over 50% in size
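A cell-based growth assay was used: compounds that relieve NS1-induced slow growth of budding yeast raise OD600. Assay medium was yeast nitrogen base with ammonium sulphate and -URA supplement, pH 6.0, with 2% galactose.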
Pf growth 48h: P. falciparum growth inhibition at 48 hours (one generation) | P. falciparum luciferase growth in erythrocytes, 48 h | Potency, µM (series often up to 28.7 µM), for inactives: top-dose activity change, negative = inhibition, most hits filed as inhibitors | 310,000 compounds, 5.9% hits | AID 504832; active means well fitted inhibition curve with a large enough effect; inconclusive means small, poorly fitted or top-dose-only effect, or another doubt; inactive means no such curve, though single readings can be large or run the other way; further: potency means the concentration at half of the fitted maximal effect; on the % scale 0 is the no-effect control and ±100 the full control effect
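Luciferase-expressing P. falciparum in infected erythrocytes (2% hematocrit, 0.1% parasitemia final) in RPMI 1640/0.5% Albumax were exposed to compound for 48 hours at 37 C, 5% CO2; growth read as luminescence.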
Shiga toxin inh: blocks Shiga toxin action in Vero cells; 290,000 compounds, 9.2% hits; AID 2315; Vero cells, Shiga toxin protein synthesis inhibition reporter; inhibition, % at 38.7 µM; in the data active means inhibition mostly above about 28%, no sharp cut-off; inactive means mostly below about 43%; further: 0% is about no effect
Pf growth 96h: P. falciparum growth inhibition at 96 hours; P. falciparum luciferase reporter growth, 96 h; Potency, µM (titrated, usually from 28.7 µM), without a hit: at the highest dose activity change, negative = inhibition, most hits filed as inhibitors; 320,000 compounds, 6.9% hits; AID 504834; active means well fitted inhibition curve with a large enough effect; inconclusive means small, poorly fitted or top-dose-only effect, or another doubt; inactive means no such curve, though single readings can be large or run the other way; further: potency means the concentration at half of the fitted maximal effect; on the % scale 0 is the no-effect control and ±100 the full control effect
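Plates of compound plus infected erythrocytes (2% hematocrit, 0.05% parasitemia final) incubate 96 hours, 37 C, 5% CO2. Detection reagent added; reduced luminescence from the parasites' luciferase reporter flags inhibition.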
CHX counter-2: counter-screen for Shiga toxin inhibitors: cycloheximide protein synthesis block | shares compounds with Shiga toxin inh | Cycloheximide counterscreen, protein synthesis reporter, Shiga toxin assay | Potency, µM (top dose mostly 38.3 µM), for inactives: top-dose activity (activation), actives largely listed as activators | 510 compounds, 3% hits; further: potency means the concentration at half of the fitted maximal effect; 0% is about no effect
Flu NS1 inh: validation of influenza NS1 protein function inhibitors; influenza NS1 function cell assay, 15-point titration; 1,400 tested, under 10 active; shares compounds with NS1 inh; activity change, negative = inhibition, % at 32.9 µM; further: 0% is about no effect
Flu PR8 replic: reduces influenza A/PR/8/34 replication in MDCK cells. shares compounds with NS1 inh. MDCK infected influenza A/PR/8/34, virus titer TCID50; stronger effect = lower value. 95 compounds, 30% hits. virus titer (log TCID50), log10 TCID50 at 5 µM; call rule not given here
* hit, by the source's call; u = inconclusive; x = no result shown. Sampled rows, rich in hits. Any-hit rate of the full collection: about 21%. Unless noted, the call rests on the fitted dose curve.

SMILES	CHX counter-1	SARS PLpro yeast	NS1 inh	Pf growth 48h	Shiga toxin inh	Pf growth 96h	Flu NS1 inh	others
Cc1ccc(S(=O)(=O)N(C)CC(=O)OCC(=O)NCCc2ccc(S(N)(=O)=O)cc2)cc1	x	0%	x	x	x	x	x
Cn1c(Cn2cnc3ccccc32)nnc1SCC(=O)CC(=O)Nc1ccccc1	-6	4%	u	-20%	4	-23%	x
Cc1cc(C)cc(NC(=S)NCc2cccn2C)c1	-3	4%	10µM*	u	-5	u	-6
CC(C)N(C(=O)COC(=O)c1ccc(O)cc1)C(C)C	-2	0%	-2%	15%	-4	24%	x
CCCC12C(=O)C(C)(C(c3ccccc3)=C1c1ccccc1)C1C(=O)N(c3ccc(C)cc3)C(=O)C12 (stereo not drawn)	-1	9%	10µM*	2.6µM*	17	3.3µM*	-26	Flu PR8 replic=6.5*
COCCNC(=O)C(c1ccc(F)cc1)N(C(=O)CCC(=O)Nc1ccccn1)c1cccc(C)c1 (stereo not drawn)	-9	1%	9%	-16%	-9	u	x
CCOC(=O)N1CCN(S(=O)(=O)c2ccc(C(=O)NNc3nc4c(C)cc(C)cc4s3)cc2)CC1	5	u	4µM*	u	43*	u	u	CHX counter-2=-5%
COc1ccc2cc(/C=N/NC(=O)c3ccc(CN(c4cccc(Cl)c4Cl)S(C)(=O)=O)cc3)c(Cl)nc2c1	7	-7%	13µM*	u	25	u	u
O=C(O)c1ccccc1-c1ccccc1C(=O)Nc1ccccc1-c1ccccc1	-4	x	10µM*	26%	-13	-9%	36
COc1ccc(-c2nn(-c3ccccc3)cc2/C=C2/SC(=S)N(CCC(=O)O)C2=O)c(C)c1	-3	-5%	11µM*	-2%	-15	5.9µM*	u
Cc1ccc(-c2nnc(NCc3nc4ccccc4[nH]3)c3ccccc23)cc1S(=O)(=O)N(C)C	-2	1%	5.6µM*	13µM*	-11	u	10	Flu PR8 replic=7.5*
CC(=O)N1N=C(c2cccc(Br)c2)OC12CCCC2	-7	-2%	x	5%	-12	10%	x
COC(=O)C(NC(C)=O)(Nc1nc2ccc(C)cc2s1)C(F)(F)F (stereo not drawn)	2	22%	8.9µM*	x	-4	-9%	-5
O=C(N/N=C/c1cccc([N+](=O)[O-])c1)c1cc(-c2ccc3c4c(cccc24)CC3)n[nH]1	-3	-5%	u	0%	1	u	-21
O=C(COC(=O)c1cc(-c2cccs2)nn1-c1ccccc1)Nc1ccc(Cl)c([N+](=O)[O-])c1	-3	-10%	11µM*	4%	-9	8%	-15
CSc1ccc(/C=C(\NC(=O)c2ccco2)C(=O)N2CCCCC2)cc1	-1	1%	-18%	-9%	-12	0%	x
COc1ccc(CNC(=O)c2cc(S(=O)(=O)N3CCCCC3)ccc2Cl)cc1OC	x	19%	x	x	x	x	x
C/C(=N/NC(=O)c1ccco1)c1cccnc1	26	-1%	x	35%	29	u	x
Cc1ccc(C)c2[nH]c(=O)c(CN(Cc3ccc4c(c3)OCO4)Cc3nnnn3Cc3ccco3)cc12	-2	0%	11µM*	8.3µM*	-12	u	2
COc1ccc(NC(=O)c2cc(-c3ccco3)on2)c(OC)c1	12	5%	u	-17%	25	84%	-15
O=C(COC(=O)c1ccc(Cl)nc1)NCCC1=CCCCC1	6	-2%	x	3%	-8	28%	x
Cc1ccc(S(=O)(=O)N(C)c2cc(S(=O)(=O)N3CCC(C)CC3)c(C)cc2C)cc1	-1	-6%	11µM*	10µM*	7	12µM*	10
Cc1ccc(CNC(=O)c2cc(C)nn2-c2ccccc2)cc1	-3	1%	-5%	9%	12	10%	x
O=C(CCc1c[nH]c2ccccc12)NCCc1ccc(Cl)cc1	-2	-2%	-20%	-5%	-7	u	x

Screening data: PubChem, National Center for Advancing Translational Sciences (NCATS)
